# Test results published in PubChem BioAssay (NCI).
# About 83,000 compounds went through this panel and 20% of them were active in at least one assay; those are over-represented in the sample as a whole.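 Interpretation: 100, growth as untreated; towards 0, rising growth inhibition; 0, no net growth; 0 to -100, cell death. Compounds scoring below 10 were considered active.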 A number with no mark means an inactive call. Activity calls are given as the source filed them.
# Experiments:
# Experiment in all cases: NCI-60 one-dose screen, 48 h (100 = growth as untreated, 0 = no growth, -100 = all killed)
# Settings in all cases: 10 µM unless noted
# NCI-H23 lung = system: NCI-H23 lung
# NCI-H226 lung = system: NCI-H226 lung
# NCI-H322M lung = system: NCI-H322M lung
# HOP-62 NSCLC = system: HOP-62 NSCLC
# NCI-H460 lung = system: NCI-H460 lung
# NCI-H522 lung = system: NCI-H522 lung
# A549/ATCC NSCLC = system: A549/ATCC NSCLC
# 786-0 renal = system: 786-0 renal
# COLO 205 colon = system: COLO 205 colon
# DU-145 prostate = system: DU-145 prostate
# K-562 leukemia = system: K-562 leukemia
# MALME-3M melanoma = system: MALME-3M melanoma
# MDA-MB-231 breast = system: MDA-MB-231 breast
# RXF 393 renal = system: RXF 393 renal
# SF-268 CNS = system: SF-268 CNS
# SF-295 CNS = system: SF-295 CNS
# SF-539 CNS = system: SF-539 CNS
# UACC-257 melanoma = system: UACC-257 melanoma
# M14 melanoma = system: M14 melanoma
# HCT-15 colon = system: HCT-15 colon
Structure (SMILES),growth (NCI-H23 lung),growth (NCI-H226 lung),growth (NCI-H322M lung),growth (HOP-62 NSCLC),growth (NCI-H460 lung),growth (NCI-H522 lung),growth (A549/ATCC NSCLC),growth (786-0 renal),growth (COLO 205 colon),growth (DU-145 prostate),growth (K-562 leukemia),growth (MALME-3M melanoma),growth (MDA-MB-231 breast),growth (RXF 393 renal),growth (SF-268 CNS) [%],growth (SF-295 CNS),growth (SF-539 CNS),growth (UACC-257 melanoma) [%],growth (M14 melanoma),growth (HCT-15 colon)
C[C@@H]1CC[C@H]2[C@@H](C)C(O)O[C@@H]3O[C@]4(C)CC[C@@H]1[C@]32OO4 (stereo not given in full),15.4%,69.8%,68.9%,59.4%,30.6%,-8.88% (active),41.5%,46.1%,6.72% (active),75.1%,10.8%,28.3%,77.4%,49.3%,52.7,26.4%,33.6%,38.3,29.8%,10.7%
COc1ccc(C2=NN(C(C)=O)C(c3cc(OC)c(OC)c(OC)c3)C2)cc1 (stereo not given),101%,119%,119%,105%,108%,67.7%,108%,108%,108%,107%,75.4%,120%,109%,111%,94.4,95.4%,91.5%,113,98.3%,84.6%
CC(C)c1nc(N(C)S(C)(=O)=O)nc(-c2ccc(F)cc2)c1/C=C/[C@@H](O)C[C@@H](O)CC(=O)O,109%,105%,93.9%,108%,118%,69.9%,97.9%,106%,105%,103%,130%,104%,63.7%,105%,77.5,100%,97.6%,103,104%,95.2%
CC(=O)c1cc(C(=O)c2ccc3c(c2)Sc2ccccc2N3)c2c(C)cc(C)cn12,26.7%,30%,44.9%,20.8%,0.69% (active),-31.2% (active),3.95% (active),4% (active),-37.4% (active),2.22% (active),4.47% (active),69.6%,-13.5% (active),34.3%,11.9,-1.02% (active),-2.53% (active),26.9,9.62% (active),15%
COc1ccc2[nH]c(-c3ccccc3)cc2c1,98.9%,96.5%,120%,115%,111%,74.1%,96.2%,103%,110%,101%,76.5%,122%,90%,100%,110,105%,103%,87.5,112%,97%
Cc1c(NCc2nnc3n(Cc4ccccc4)c(=O)c4c5c(sc4n23)CCCC5)c(=O)n(-c2ccccc2)n1C,92.4%,94.8%,92.2%,105%,98.9%,71.3%,66.7%,72.3%,101%,75.6%,53.5%,113%,96.5%,84.5%,74.1,67.2%,103%,80.9,83.2%,94.6%
CCOC(=O)c1c(C)nc(C)c(C(=O)OCC)c1-c1cccnc1,101%,106%,108%,94.6%,101%,95.8%,103%,94.5%,101%,116%,92.4%,111%,113%,131%,106,112%,97.1%,108,95%,97%
C[C@]12CC[C@@H]3c4ccc(O)c([N+](=O)[O-])c4CC[C@H]3[C@@H]1CC[C@@H]2NS(=O)(=O)c1ccc(C(F)(F)F)cc1,28%,53.7%,54.1%,56.2%,10.5%,-67.8% (active),19.5%,43%,98%,47.4%,6.98% (active),31%,-9.58% (active),-1.18% (active),36,18.7%,62.4%,44,34.2%,18%
COc1ccc2c3c(c(OCCCN(C)C)nc2c1)-c1ccc(Cl)cc1C3=O,-2.72% (active),32.1%,3.92% (active),10% (active),-81.2% (active),-64.3% (active),-64.1% (active),-40.3% (active),-45.2% (active),15.3%,-59% (active),-57.5% (active),-62.3% (active),-91.9% (active),43.9,86%,13.9%,86.9,-59.2% (active),-89.4% (active)
CCOC(=O)C1=C(COCCN)NC(C)=C(C(=O)OC)C1c1ccccc1Cl (stereo not given),83.7%,91.9%,80.3%,89.7%,60.3%,73.3%,71.8%,70.1%,-51.9% (active),98.6%,59.1%,74%,17.4%,50.9%,87,96.2%,92.9%,59,48.6%,64.6%
c1ccc2cc(C[n+]3ccn(CCCCCCCn4cc[n+](Cc5ccc6ccccc6c5)c4)c3)ccc2c1,14.4%,59.5%,58.6%,32.6%,14.6%,5.87% (active),26.7%,95.8%,20%,49.2%,19.1%,-9.13% (active),49%,74%,34.4,21.6%,33.4%,15.8,47.1%,82.6%
CCOc1cccc(C2CC(=O)Nc3cc4c(cc32)OCO4)c1 (stereo not given),77.9%,65%,91.1%,87%,94.2%,66.5%,94.2%,93.4%,96.8%,94.5%,48.2%,83.4%,111%,78.8%,89.4,76%,91.7%,94.5,102%,77.3%
Cc1cc(C)c2c(c1)N1OC(C2)C[C@H]1/C=C/c1ccccc1 (stereo not given in full),88.5%,77.6%,81.3%,111%,112%,84.7%,95.2%,102%,111%,117%,88.2%,103%,101%,115%,107,108%,111%,113,104%,88.7%
COc1ccc2c(c1)C(=O)c1c-2c(OCCN(C)C)nc2cc(OC)ccc12,-57.2% (active),-25.7% (active),19.7%,14.9%,-70.7% (active),-22.1% (active),-43.6% (active),36.1%,2.84% (active),29%,-47.7% (active),-39.9% (active),1.22% (active),-8.64% (active),35.7,31.8%,15%,20.5,11.6%,-63.4% (active)
COc1ccc(-c2nn(-c3ccccc3)cc2/C=C2\SC(=S)N(CCc3ccc(O)cc3)C2=O)cc1,89.2%,86.7%,88.6%,97.1%,81.7%,64.7%,81.2%,93.7%,108%,93.3%,66%,85.1%,75.4%,92.5%,81.4,80.2%,87.2%,93.7,91.3%,77.7%
